Assay outcomes (PubChem)
CtBP-E1A inh: CtBP/E1A binding inhibition | 0.49% of 340,000 active | AlphaScreen GST-E1A/His-CtBP binding, 1536-well; hits give low values | activity change, % (test concentration not listed)
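In 5 uL wells, 23 nL compound meets equimolar GST-E1A and His-CtBP (5X stock 125 nM each) for 2 h, 37 °C. Beads (5X, 50 ug/mL) then 1 h, 37 °C, dark.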
PI4K2A block: inhibitors of human PI4K2A; Q9BTU6; purified PI4K2A, ADP-Glo luminescence, 1 h; hits give low values; activity change, negative = inhibition, % at 76.9 µM; 0.13% of 420,000 active; in the data active = activity change below about -50%; inconclusive = mostly about -30% to -49%;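 note: -100% = wells without enzyme as full effect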
Target sequence (Q9BTU6 whole entry, looked up): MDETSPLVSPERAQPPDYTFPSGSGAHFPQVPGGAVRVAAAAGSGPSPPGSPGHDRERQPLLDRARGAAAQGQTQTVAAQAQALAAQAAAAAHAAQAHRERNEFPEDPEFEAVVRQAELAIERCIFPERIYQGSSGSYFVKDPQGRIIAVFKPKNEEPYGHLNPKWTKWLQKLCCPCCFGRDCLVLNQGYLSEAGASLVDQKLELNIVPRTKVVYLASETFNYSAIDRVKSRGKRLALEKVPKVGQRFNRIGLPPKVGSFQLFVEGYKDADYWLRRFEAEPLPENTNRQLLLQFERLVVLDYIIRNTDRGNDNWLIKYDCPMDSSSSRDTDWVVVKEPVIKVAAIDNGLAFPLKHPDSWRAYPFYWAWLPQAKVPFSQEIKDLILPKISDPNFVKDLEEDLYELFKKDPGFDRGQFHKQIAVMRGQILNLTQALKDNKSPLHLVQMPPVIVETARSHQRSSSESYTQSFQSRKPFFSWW
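PI4K2A activity was measured by ADP-Glo luminescence: enzyme (4 ug/mL stock) and phosphatidylinositol (1.2 mM stock) in Tris pH 7.5/MgCl2/EGTA/Triton X-100 buffer were reacted with ATP (300 microM stock) for one hour at ambient temperature.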
Akt phos inh: inhibitors of Akt phosphorylation; Neuro2A IGF-stimulated pAkt S473 HTRF, 20 min; hits give low values; activity change, % for hits at 50 µM; 0.32% of 360,000 active; in the data active = activity change below about -80%; inconclusive = mostly about -51% to -80%
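Single-point screen (50 µM final compound) in Neuro2A cells stimulated 20 min with 6 nM IGF at 37 deg C. After lysis, Ser473-phosphorylated Akt read by HTRF (ex 330 nm, em 615/665 nm) as the 665/615 ratio.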
PI5P4K alpha inh: inhibitors of human PI5P4K alpha; max response, %; AID 652105; P48426; 1.2% of 330,000 active; PI5P4Kalpha enzyme, ADP-Glo luminescence, 60 min; hits give low values; active = max response of -50% or lower; inconclusive = between -30% and -50%; inactive = -30% or higher; note: value at the top dose of about 77 µM
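Controls without substrate or without enzyme flank wells where PI5P4Kalpha converts substrate using 5 microM ATP (final). Incubation lasts 60 minutes at room temperature; ADP formed is read by ADP-Glo luminescence.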
Six1-Eya2 inh: Six1/Eya2 interaction inhibition | Q15475+O00167 | AlphaScreen GST-Six1/His-Eya2 binding, biochemical; hits give low values | activity change, % (concentration not given with the values) | 0.56% of 360,000 active | AID 651725
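AlphaScreen with GST-Six1 and His-Eya2 (5X mix: 250 nM and 500 nM), glutathione donor and nickel acceptor beads; buffer 50 mM Tris pH 8.0, 300 mM NaCl, 1 mM TCEP; 1 h at 37 C in the dark.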
The depositor's hits bear a star; i = inactive; ? = inconclusive; . = not tested or not shown. An excerpt weighted towards active compounds, which were near 1.8% of everything screened. Cut-off read from the data, not from the text of the source, unless noted: active = activity change below about -65%; inconclusive = mostly about -30% to -63%; inactive = weaker than that. Unless noted, % is set by controls: 0 for no effect and ±100 for the full control effect.

SMILES	CtBP-E1A inh	PI4K2A block	Akt phos inh	PI5P4K alpha inh	Six1-Eya2 inh
CCN(CC)S(=O)(=O)c1cccc(NC(=O)c2ccc(-n3nc(C)cc3C)cc2)c1	-70.3*	1.9	i	-0.3	-5.8
CC(C)CCNC(=O)C1CC(=O)N(CCc2ccccc2)C1 (configuration not stated)	8.6	3.8	i	-1.0	3.0
N#Cc1nc(Cc2cccc3ccccc23)oc1NCc1ccc(F)cc1	-1.0	2.6	-107.5%*	16.0	-20.2
Cc1cc(C(=O)CN2C(=O)NC(c3ccccc3)(c3ccccc3)C2=O)c(C)n1Cc1ccccc1	-5.0	6.7	-135.9%*	-4.9	-3.1
CCOC(=O)c1c(C)[nH]c(C)c1S(=O)(=O)N1c2ccccc2CC1C (configuration not stated)	.	-1.2	.	5.0	-1.2
Cc1ccc(/C=C/C(=O)Nc2nnc(SCc3ccc(C#N)cc3)s2)o1	-2.0	?	i	-72.1*	-17.8
COC(=O)c1ccc(C2Nc3ccc(/C(C)=N/NC(=O)C(OC)c4ccccc4)cc3C3C=CCC32)cc1 (configuration not stated)	-20.2	2.7	i	-65.7*	-11.6
CCCCC(=O)NC(c1ccc(N(CC)CC)cc1)c1ccc2cccnc2c1O (configuration not stated)	-78.1*	0.0	i	-2.8	?
NC(=S)NN=C1c2cc(Cl)ccc2-c2c1cc(Cl)cc2[N+](=O)[O-]	-17.4	13.7	i	-14.4	-27.9
COc1ccccc1Nc1nc2nonc2nc1N1CCCCC1C (configuration not stated)	2.0	9.0	i	0.8	-2.1
O=C(CCC(=O)c1ccc(F)cc1)NC1CCCN(Cc2ccccc2F)C1 (configuration not stated)	.	-0.4	i	1.4	6.4
Cc1ccccc1C(=O)Nc1cccc(C(=O)N/N=C/c2cc(Cl)cc([N+](=O)[O-])c2O)c1	-73.0*	-17.9	i	?	?
Oc1ccc(N=Cc2ccc(-c3cccs3)s2)cc1	?	-69.2*	i	.	-19.4
O=C(O)COc1ccccc1C(Nc1cccnc1)c1cc(Cl)c2cccnc2c1O (configuration not stated)	-91.2*	-15.8	i	-64.5*	-67.0*
O=C(CSc1ccsc1[N+](=O)[O-])Nc1cc(F)ccc1F	.	-4.9	i	-94.0*	-8.1
CC(=O)Nc1ccc(S(=O)(=O)N2CCN(C(=O)C3COc4ccccc4O3)CC2)cc1 (configuration not stated)	-1.6	2.9	i	-5.2	-13.2
CCN(CC)CC(=O)Nc1ccc(-c2ccc(NC(=O)CN(CC)CC)c(OC)c2)cc1OC	-2.4	3.8	i	2.0	3.8
COc1ccc(CNC(=O)CSc2ccsc2[N+](=O)[O-])cc1	1.7	-12.1	i	-50.1*	-9.5
COc1cccc2c(=O)cc(C)n(CC(=O)Nc3ccc(C)c(C)c3)c12	-70.2*	-4.7	i	4.3	-93.7*
COc1ccc(C2NC(=O)C(C#N)=C(S)N2c2ccc(C)cc2)cc1OC (configuration not stated)	-5.5	-2.2	i	-6.5	4.1
Cc1ncc(CO)c(/C=N/NC(=O)c2cc3c(s2)CCCC3)c1O	.	-4.0	i	0.2	-88.4*
Cc1ccc(NC(=O)CCCN2C(=O)/C(=C/C=C/c3ccccc3)SC2=S)cc1	27.3	9.1	i	-7.1	15.3
O=C(O)c1ccc(S(=O)(=O)/N=C2\C=C(Nc3ccccc3F)C(=O)c3ccccc32)cc1	-75.7*	?	i	?	?
Cc1[nH]n(-c2ccccc2)c(=S)c1C=Nc1cccc([N+](=O)[O-])c1	0.5	-16.0	i	-105.1*	1.1
Cn1ccc(-c2ccccc2)n1	-3.7	-4.4	i	2.5	7.6
SMILES	CtBP-E1A inh	PI4K2A block	Akt phos inh	PI5P4K alpha inh	Six1-Eya2 inh
O=C1c2cccnc2C(=O)N1Cc1ccc(S(=O)(=O)NCc2ccco2)cc1	-6.1	-0.1	i	-3.3	-8.4
COc1ccc(CCNc2ncnc3c2[nH]c2cc(OC)c(OC)cc23)cc1OC	-29.1	0.7	i	-5.0	?
Cc1ccc2nc(-c3ccco3)c(Cc3ccccc3)n2c1	-14.1	-3.5	i	-16.5	-4.6
Cc1nc2nc(Cc3ccccc3)[nH]n2c(=O)c1Cl	9.6	9.8	-114.0%*	-12.9	2.8
CN(C)C(=O)CSc1ncnc2scc(-c3ccccc3)c12	1.5	2.1	i	0.2	-2.1
COc1cccc(C(=O)N2CC(=O)Nc3ccc(C)cc3C2c2ccc(F)cc2)c1OC (configuration not stated)	.	-4.6	.	.	.
CCOC(=O)c1cc(-c2ccc3c(c2)OCO3)nc2onc(C)c12	9.7	0.9	-116.7%*	2.1	18.7
Oc1cccc(-c2nnc(-c3cccc(O)c3)nn2)c1	3.7	-66.0*	i	-26.8	11.7
CCOC(=O)c1sc(NC(=O)C2=COCCO2)c(C#N)c1C	-7.7	-4.3	i	-3.8	-7.1
COc1ccccc1OCC(=O)Nn1c(=S)[nH]c2ncccc2c1=O	-2.9	-0.4	i	7.0	-1.1
COc1cccc(NC(=O)CN(C)C(=O)c2cc3c(s2)CCC(C)C3)c1 (configuration not stated)	1.4	0.3	i	5.4	0.2
Cc1ccc(S(=O)(=O)N2[C@@H](c3ccc(C(C)(C)C)cc3)C(C(=O)O)=CC[C@H]2c2cccc(Cl)c2)cc1	-10.1	-0.9	i	?	-23.9
O=C(CSc1nc2ccccc2o1)Nc1ccc(N2CCOCC2)cc1	-21.2	2.7	-93.8%*	.	-7.2
CCOc1ccc(NC(=O)C2CC(=O)N(c3ccccc3F)C2)cc1 (configuration not stated)	-22.2	-0.8	i	-2.1	3.7
Cc1cccc(C)c1NC1=NC2(CCCCC2)N=C(N)N1	-7.4	-3.8	.	-1.7	2.7
Cc1ccc(S(=O)(=O)NCC(=O)NCC(=O)OCC(=O)NC(=O)NC(C)(C)C)cc1C	-6.6	0.5	i	7.0	-4.4
Cc1nc2ncccn2c1-c1csc(Nc2ccc(O)cc2)n1	-90.0*	-1.4	i	-8.3	-87.2*
COc1ccc(C2=CC(=O)C[C@H](c3ccc(F)cc3)C2)c(F)c1F	.	4.6	i	8.1	-13.3
O=Cc1ccc(-c2cccs2)s1	-10.5	1.0	i	-2.9	15.7
c1ccc(-c2nnc(-c3ccccn3)nn2)nc1	-91.3*	-6.2	i	0.4	-78.8*
Cc1ccc2c(CN3CCN(C(=O)c4ccc(F)cc4)CC3)cc(=O)oc2c1	.	-7.8	.	.	.
COC1=C/C(=C/c2c(N)n3nc(CC(=O)N4CCCC4)sc3nc2=O)C=CC1=O	-6.1	1.0	i	-55.5*	-13.4
O=C(CSc1nnc(NC(=O)C2CC(=O)N(c3ccccc3)C2)s1)NCc1ccco1 (configuration not stated)	-7.9	-10.4	i	?	-4.6
Nc1cccc2c1C(=O)N(CC(=O)NC13CC4CC(CC(C4)C1)C3)C2=O	-1.7	-11.3	i	3.2	2.7
CCCn1c(=S)[nH]c2sc3c(c2c1=O)CCCC3	0.9	2.3	i	-12.7	4.7
